From PubChem BioAssay AID1159580 (chemical genetic matrix, 2015)
Among all 5,500 compounds or so, about 2,000 (36%) were called active. About 18% were inconclusive and are not listed. No stated cut-off is given here; in the data, active means normalized growth mostly below about 0.91 (no sharp cut-off); inconclusive means no clear call, values can overlap the other calls; inactive means mostly above about 0.92. This is one part of the list.

Test: chemical genetic growth profiling, strain panel (AID 1159580);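 further: tested at 20 µM; growth read once vehicle control cultures reached saturation at 30 °C; 1 = growth at the plate median or of vehicle wells; lower values mean less growth of the strain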
Settings: S. cerevisiae deletion strains, growth OD
[1] = locus YAL021C, strain ccr4, hits give low values
[2] = locus YAL026C, strain drs2, hits give low values
[3] = locus YAL030W, strain snc1, hits give low values
[4] = locus YBL061C, strain skt5, hits give low values
[5] = locus YBR009C, strain hhf1, hits give low values
[6] = locus YBR023C, strain chs3, hits give low values
[7] = locus YBR171W, strain sec66, hits give low values
[8] = locus YBR231C, strain swc5, hits give low values
[9] = locus YBR279W, strain paf1, hits give low values
[10] = locus YCL011C, strain gbp2, hits give low values
[11] = locus YCL016C, strain dcc1, hits give low values
[12] = locus YCL069W, strain vba3, hits give low values
[13] = locus YCR088W, strain abp1, hits give low values
[14] = locus YDL005C, strain med2, hits give low values
[15] = locus YDL040C, strain nat1, hits give low values
[16] = locus YDR001C, strain nth1, hits give low values
[17] = locus YDR069C, strain doa4, hits give low values
[18] = locus YDR137W, strain rgp1, hits give low values
[19] = locus YDR159W, strain sac3, hits give low values
[20] = locus YDR297W, strain sur2, hits give low values
[21] = locus YDR334W, strain swr1, hits give low values
[22] = locus YDR335W, strain msn5, hits give low values
[23] = locus YDR392W, strain spt3, hits give low values
[24] = locus YEL003W, strain gim4, hits give low values
[25] = locus YEL037C, strain rad23, hits give low values
[26] = locus YEL061C, strain CIN8 (second series), hits give low values
[27] = locus YER015W, strain faa2, hits give low values
[28] = locus YER016W, strain bim1, hits give low values
[29] = locus YER111C, strain swi4, hits give low values
[30] = locus YER155C, strain BEM2 (second series), hits give low values
[31] = locus YFR010W, strain ubp6, hits give low values
[32] = locus YGL167C, strain pmr1, hits give low values
[33] = locus YGL173C, strain kem1, hits give low values
[34] = locus YGL227W, strain vid30, hits give low values
[35] = locus YGL240W, strain doc1, hits give low values
[36] = locus YGL253W, strain hxk2, hits give low values
[37] = locus YHR013C, strain ard1, hits give low values
[38] = locus YHR027C, strain rpn1, hits give low values
[39] = locus YHR030C, strain SLT2, hits give low values
[40] = locus YHR079C, strain IRE1, hits give low values
[41] = locus YHR142W, strain chs7, hits give low values
[42] = locus YJL092W, strain hpr5, hits give low values
[43] = locus YJL095W, strain BCK1 (second series), hits give low values
[44] = locus YJL095W, strain BCK1, hits give low values
[45] = locus YJL115W, strain asf1, hits give low values
[46] = locus YJL129C, strain trk1, hits give low values
[47] = locus YJL154C, strain vps35, hits give low values
[48] = locus YJL164C, strain tpk1, hits give low values
[49] = locus YJL166W, strain qcr8, hits give low values
[50] = locus YJR066W, strain TOR1, hits give low values
[51] = locus YKL160W, strain elf1, hits give low values
[52] = locus YKR026C, strain gcn3, hits give low values
[53] = locus YKR091W, strain srl3, hits give low values
[54] = locus YLL001W, strain dnm1, hits give low values
[55] = locus YLL026W, hits give low values
[56] = locus YLL041C, strain sdh2, hits give low values
[57] = locus YLR027C, strain aat2, hits give low values
[58] = locus YLR113W, strain HOG1, hits give low values
[59] = locus YLR221C, strain rsa3, hits give low values
[60] = locus YLR258W, strain gsy2, hits give low values
[61] = locus YLR262C, strain YPT6 (second series), hits give low values
[62] = locus YLR320W, strain mms22, hits give low values
[63] = locus YLR342W, strain FKS1, hits give low values
[64] = locus YLR357W, strain rsc2, hits give low values
[65] = locus YLR370C, strain arc18, hits give low values
[66] = locus YLR384C, strain iki3, hits give low values
[67] = locus YML120C, strain ndi1, hits give low values
[68] = locus YMR058W, strain fet3, hits give low values
[69] = locus YMR125W, strain sto1, hits give low values
[70] = locus YMR129W, hits give low values
[71] = locus YMR205C, strain PFK2, hits give low values
[72] = locus YMR231W, strain pep5, hits give low values
[73] = locus YNL071W, strain lat1, hits give low values
[74] = locus YNL183C, strain NPR1, hits give low values
[75] = locus YNL209W, strain ssb2, hits give low values
[76] = locus YNL248C, strain rpa49, hits give low values
[77] = locus YNL322C, strain KRE1 (second series), hits give low values
[78] = locus YNR049C, strain mso1, hits give low values
[79] = locus YOR001W, strain rrp6, hits give low values
[80] = locus YOR070C, strain gyp1, hits give low values
[81] = locus YOR080W, strain dia2, hits give low values
[82] = locus YOR083W, strain WHI5, hits give low values
[83] = locus YOR106W, strain vam3, hits give low values
[84] = locus YOR231W, strain MKK1, hits give low values
[85] = locus YOR265W, strain rbl2, hits give low values
[86] = locus YOR270C, strain vph1, hits give low values
[87] = locus YOR290C, strain snf2, hits give low values
[88] = locus YPL051W, strain arl3, hits give low values
[89] = locus YPL078C, strain atp4, hits give low values
[90] = locus YPL106C, strain sse1, hits give low values
[91] = locus YPL240C, strain hsp82, hits give low values
[92] = locus YPL256C, strain CLN2, hits give low values

Measured: normalized growth

Cc1coc2c1C(=O)C(=O)c1c-2ccc2c1CCCC2(C)C
inactive: [1] 0.912 | [3] 0.936 | [4] 0.968 | [6] 0.951 | [7] 0.916 | [9] 0.944 | [10] 0.913 | [12] 0.95 | [13] 0.955 | [14] 0.945 | [15] 0.948 | [16] 0.949 | [17] 0.925 | locus YDR195W, strain ref2 0.989 | [20] 0.951 | [21] 0.923 | [22] 0.929 | [25] 0.947 | [27] 0.951 | [28] 0.926 | [29] 0.953 | [31] 0.902 | [32] 0.946 | [33] 0.97 | [34] 0.962 | [38] 0.957 | [40] 0.859 | [42] 0.94 | [43] 0.925 | [45] 0.953 | [47] 0.957 | [48] 0.927 | [49] 0.94 | locus YJL187C, strain SWE1, hits give low values 0.965 | [50] 0.835 | [52] 0.943 | [53] 0.946 | [55] 0.936 | [56] 0.958 | [60] 0.964 | [64] 1.07 | [65] 0.927 | [66] 0.96 | [68] 0.913 | [69] 0.975 | [70] 0.938 | [72] 0.953 | [75] 0.954 | [76] 1.03 | [77] 0.949 | [78] 0.954 | [79] 0.927 | [81] 0.949 | [82] 0.928 | [84] 0.867 | [85] 0.948 | [86] 0.809 | [87] 0.958 | [90] 0.852 | [91] 0.944 | [92] 0.894
active: [2] 0.869 | [5] 0.882 | [8] 0.815 | [11] 0.904 | locus YCL061C, strain MRC1, hits give low values 0.91 | [18] 0.439 | [19] 0.582 | [23] 0.196 | [24] 0.903 | [26] 0.905 | [30] 0.592 | [35] 0.801 | [36] 0.828 | [37] 0.815 | [39] 0.81 | [41] 0.868 | [44] 0.855 | [46] 0.738 | [51] 0.886 | [54] 0.886 | [57] 0.911 | [58] 0.821 | [59] 0.873 | [61] 0.485 | [62] 0.79 | [63] 0.904 | [67] 0.905 | [71] 0.735 | [73] 0.766 | [74] 0.82 | [80] 0.911 | [83] 0.852 | [88] 0.913 | [89] 0.853

Cc1c(S(=O)(=O)O)oc2c1C(=O)C(=O)c1c-2ccc2c1CCCC2(C)C
active: [3] 0.92 | [5] 0.885 | [8] 0.889 | [10] 0.861 | [17] 0.874 | [18] 0.631 | [19] 0.808 | [23] 0.586 | [30] 0.779 | [35] 0.817 | [43] 0.912 | [46] 0.859 | [49] 0.893 | [51] 0.896 | [55] 0.924 | [57] 0.9 | [59] 0.891 | [61] 0.57 | [62] 0.871 | [67] 0.9 | [68] 0.839 | [70] 0.918 | [73] 0.726 | [82] 0.856 | [83] 0.821 | [88] 0.873 | [91] 0.921
inactive: [1] 0.946 | [2] 0.923 | [4] 0.954 | [6] 0.943 | [7] 0.937 | [9] 0.985 | [11] 0.958 | [12] 0.983 | [13] 0.946 | [14] 0.963 | [15] 0.959 | [16] 0.955 | locus YDR195W, strain ref2 0.974 | [20] 0.939 | [21] 0.924 | [22] 0.962 | [24] 0.928 | [25] 0.947 | [26] 0.956 | [27] 0.93 | [28] 0.94 | [29] 0.965 | [31] 0.943 | [32] 0.928 | [33] 0.965 | [34] 0.968 | [36] 0.982 | [37] 0.913 | [38] 0.962 | [39] 0.982 | [40] 0.959 | [41] 0.994 | [42] 0.956 | [44] 0.979 | [45] 0.952 | [47] 0.969 | [48] 0.918 | [50] 0.934 | [52] 0.932 | [53] 0.95 | [54] 0.962 | [56] 0.938 | [58] 0.967 | [60] 0.95 | [63] 0.916 | [64] 0.905 | [65] 0.949 | [66] 0.926 | [69] 1 | [71] 0.912 | [72] 0.933 | [74] 0.932 | [75] 0.955 | [76] 0.962 | [77] 0.916 | [78] 0.976 | [79] 0.935 | [80] 0.949 | [81] 0.93 | [84] 0.98 | [85] 0.937 | [86] 0.956 | [87] 0.95 | [89] 0.931 | [90] 0.857 | [92] 0.968

Cc1cccc2c3c(ccc12)C1=C(C(=O)C3=O)C(C)CO1 (stereo unspecified)
active: [39] 0.128 | [40] 0.174 | [44] 0.263 | [50] 0.756 | [58] 0.163 | [74] 0.72 | [84] 0.133 | [92] 0.141
